This note sets out measurements from PubChem BioAssay.

The nature of test [1]: antimalarial activity against Dd2 strain (AID 2302;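 active means growth inhibition above 50% at the single 2 µM test dose, taken to imply half-maximal potency below 2 µM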;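 further: 0% = DMSO untreated growth and 100% = chloroquine plus artemisinin killed control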). As to conditions: P. falciparum Dd2 in RBCs, LDH growth readout, 72 h; at 2 µM; hits give high values.
The nature of test [2]: human hepatoma cell viability loss – ATP luminescence, cytotoxicity control for P. falciparum antimalarial project, primary screen (AID 2303;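 active means inhibition above 50%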;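 further: 0% = DMSO wells and 100% = digitonin-killed cells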). As to conditions: HepG2 viability, 24-48 h, at 10 µM, hits give high values.
The target in test [3] is L-lactate dehydrogenase (Plasmodium falciparum (isolate CDC / Honduras)) (UniProt Q27743). As to the kind of experiment: PfLDH activity inhibition – cell lysate, 3D7 strain, counter-screen for P. falciparum growth inhibition project (AID 2304).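 Further: 0% = vehicle and 100% = reference inhibitor.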 As to conditions: P. falciparum 3D7 crude extract, LDH APAD/NBT absorbance; at 2 µM; hits give high values. (A counterscreen serves to expose hits that act by an unwanted route or on another target.)
Chain of L-lactate dehydrogenase (Plasmodium falciparum (isolate CDC / Honduras)) (Q27743 whole entry, looked up): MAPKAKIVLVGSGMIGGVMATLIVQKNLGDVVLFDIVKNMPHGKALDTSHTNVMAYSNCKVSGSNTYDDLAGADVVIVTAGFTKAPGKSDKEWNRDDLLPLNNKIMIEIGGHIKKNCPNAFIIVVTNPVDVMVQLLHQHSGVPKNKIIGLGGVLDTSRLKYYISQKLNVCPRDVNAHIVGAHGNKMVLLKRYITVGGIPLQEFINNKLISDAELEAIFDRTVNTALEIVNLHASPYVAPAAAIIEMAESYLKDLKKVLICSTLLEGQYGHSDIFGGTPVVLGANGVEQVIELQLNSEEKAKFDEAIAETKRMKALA

The nature of test [4]: inhibition of 3D7 malaria parasite growth – strain 3D7 (AID 2306).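 Further: 0% = DMSO wells and 100% = chloroquine plus artemisinin control wells.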 As to conditions: P. falciparum 3D7 erythrocytic growth, LDH absorbance, 72 h; at 2 µM; hits give high values.
Test [5] has as its target Calcium-dependent protein kinase 1 (Plasmodium falciparum (isolate 3D7)) (UniProt P62344). As to the kind of experiment: PfCDPK1 kinase inhibitors, biochemical, TCAMS library (AID 1159585; cut-off not given, nearly all actives have IC50 up to about 0.98 µM;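 further: inhibitors leave more ATP so luminescence rises with inhibition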). As to conditions: recombinant PfCDPK1, Kinase-Glo ATP depletion luminescence. (In general: In Kinase-Glo more light means more ATP remaining.)
Test [6] has as its target Plasmodium falciparum protein kinase 6 (PK6, PF3D7_1337100) (UniProt Q8IDW1). As to the kind of experiment: PfPK6 kinase inhibitors, biochemical, TCAMS library (AID 1159586). As to conditions: recombinant PfPK6, Kinase-Glo ATP depletion luminescence.
Test [7] concerns the target Protein kinase 7 (PK7), Plasmodium falciparum 3D7 (PF3D7_0213400) (UniProt Q7YTF7). Put plainly: inhibition of Plasmodium PK7 catalytic activity – biochemical, TCAMS antimalarial set, Kinase-Glo luminescence (AID 1159587). As to conditions: recombinant PfPK7, Kinase-Glo ATP depletion luminescence.
The target of test [8] is Calcium-dependent protein kinase 4 (Plasmodium falciparum (isolate 3D7)) (UniProt Q8IBS5). Put plainly: PfCDPK4 kinase inhibitors, biochemical, TCAMS library (AID 1159588; cut-off not given, nearly all actives have IC50 up to about 0.91 µM). As to conditions: recombinant PfCDPK4, Kinase-Glo ATP depletion luminescence.
Chain of Calcium-dependent protein kinase 4 (Plasmodium falciparum (isolate 3D7)) (Q8IBS5 whole entry, looked up): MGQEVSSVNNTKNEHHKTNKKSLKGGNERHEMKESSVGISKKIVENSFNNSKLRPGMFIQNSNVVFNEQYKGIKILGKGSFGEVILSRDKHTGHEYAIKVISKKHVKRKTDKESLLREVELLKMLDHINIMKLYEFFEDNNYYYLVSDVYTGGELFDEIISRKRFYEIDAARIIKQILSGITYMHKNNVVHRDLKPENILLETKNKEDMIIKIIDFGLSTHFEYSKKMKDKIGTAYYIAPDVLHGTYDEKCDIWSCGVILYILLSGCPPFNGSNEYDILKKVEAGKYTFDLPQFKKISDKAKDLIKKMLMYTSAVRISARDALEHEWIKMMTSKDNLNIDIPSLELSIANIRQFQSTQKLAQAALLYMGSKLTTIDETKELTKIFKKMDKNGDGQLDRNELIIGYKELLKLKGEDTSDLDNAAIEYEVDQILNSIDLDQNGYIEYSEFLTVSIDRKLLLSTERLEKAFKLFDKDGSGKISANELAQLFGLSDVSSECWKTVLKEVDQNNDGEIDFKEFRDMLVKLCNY

Unmarked numbers belong to inactive results. For part of these data: Potency and affinity values are given separately. Active and inactive are the calls of the source. Unless noted, how the calls were made is not given here.

Chain of Protein kinase 7 (PK7), Plasmodium falciparum 3D7 (PF3D7_0213400) (Q7YTF7 1-343): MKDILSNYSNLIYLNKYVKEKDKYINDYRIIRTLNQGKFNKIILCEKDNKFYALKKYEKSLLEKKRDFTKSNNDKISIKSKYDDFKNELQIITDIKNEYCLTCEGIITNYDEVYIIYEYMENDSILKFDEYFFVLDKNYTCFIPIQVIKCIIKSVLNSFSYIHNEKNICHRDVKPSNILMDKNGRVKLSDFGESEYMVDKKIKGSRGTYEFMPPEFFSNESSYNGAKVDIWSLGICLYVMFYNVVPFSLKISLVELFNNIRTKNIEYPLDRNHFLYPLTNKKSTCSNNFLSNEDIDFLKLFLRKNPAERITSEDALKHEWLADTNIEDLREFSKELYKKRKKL
Chain of Calcium-dependent protein kinase 1 (Plasmodium falciparum (isolate 3D7)) (P62344 whole entry, looked up): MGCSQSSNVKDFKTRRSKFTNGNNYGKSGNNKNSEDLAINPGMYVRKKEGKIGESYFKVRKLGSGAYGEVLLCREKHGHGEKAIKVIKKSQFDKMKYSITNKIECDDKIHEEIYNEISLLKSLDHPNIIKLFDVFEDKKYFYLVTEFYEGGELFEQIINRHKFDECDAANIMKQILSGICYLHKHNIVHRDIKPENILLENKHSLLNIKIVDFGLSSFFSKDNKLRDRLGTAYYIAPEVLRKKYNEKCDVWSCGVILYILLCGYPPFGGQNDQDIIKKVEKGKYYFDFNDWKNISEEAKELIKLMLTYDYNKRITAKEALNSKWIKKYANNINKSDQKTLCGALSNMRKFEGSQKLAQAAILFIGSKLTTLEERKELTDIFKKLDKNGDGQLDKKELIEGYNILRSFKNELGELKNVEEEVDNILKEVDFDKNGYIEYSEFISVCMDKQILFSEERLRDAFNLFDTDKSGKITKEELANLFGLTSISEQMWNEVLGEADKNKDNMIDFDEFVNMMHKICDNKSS
Chain of Plasmodium falciparum protein kinase 6 (PK6, PF3D7_1337100) (Q8IDW1 1-305): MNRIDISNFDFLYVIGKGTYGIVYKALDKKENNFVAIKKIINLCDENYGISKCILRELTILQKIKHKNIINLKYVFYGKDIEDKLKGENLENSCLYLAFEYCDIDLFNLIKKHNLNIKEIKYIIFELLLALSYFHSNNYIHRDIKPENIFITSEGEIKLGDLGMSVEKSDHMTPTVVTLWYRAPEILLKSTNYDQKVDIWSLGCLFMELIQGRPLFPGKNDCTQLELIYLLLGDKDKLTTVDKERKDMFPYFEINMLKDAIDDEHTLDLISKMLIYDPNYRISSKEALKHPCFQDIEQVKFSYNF

As usually defined, the inhibition is the drop in the measured response relative to a control, in per cent. In the case of `N#CCCN1CCN(Cc2ccc(-c3cccc(-c4nc5ccc(F)cc5[nH]4)c3)cc2)CC1`, the growth inhibition in test [1] was 17%; in test [4] it was 91% (active). The inhibition was 16% in test [2] and 0% in test [3]. The outcome in test [5], in test [6], in test [7] and in test [8] was inactive.
In the case of `COc1ccc(C2(CNCC(O)c3cccc([N+](=O)[O-])c3)CCCC2)cc1OC` (centres undefined), the growth inhibition in test [1] was 85% (active); in test [4], 93% (active). Moreover, the inhibition in test [2] was 10%; in test [3], 5%. Moreover, the result in test [5], in test [6], in test [7] and in test [8] was inactive.
With `CCOc1c(OC)ccc2c1CCN(CCN1CCC(NC(=O)c3ccc(-c4cccc(C(F)(F)F)c4C(F)(F)F)cc3)CC1)C2`, the growth inhibition was 57% (active) in test [1] and 102% (active) in test [4]. In addition, the inhibition in test [2] is 30%; in test [3] it was -7%. For the same compound, the outcome in test [5], in test [6], in test [7] and in test [8] was inactive.
For the compound `Cn1c2c(c3ccccc31)CN(CCC1(c3ccc(Cl)c(Cl)c3)CN(C(=O)c3ccccc3)CCO1)CC2` (centres undefined), the growth inhibition in test [1] was 88% (active); in test [4], 97% (active). Besides, the inhibition in test [2] is 10%; in test [3], 3%. The result in test [5], in test [6], in test [7] and in test [8] was inactive.
In the case of `O=[N+]([O-])c1cccc(C=NNc2ccnc3cc(F)ccc23)c1`, the growth inhibition in test [1] and in test [4] was 100% (active) each time. Further, the inhibition in test [2] is 4%; in test [3], -1%. Moreover, the outcome in test [5], in test [6], in test [7] and in test [8] was inactive.
With `N#Cc1ccc(N2CCN(Cc3ccc(-c4ccc(-c5nc6ccc(C(F)(F)F)cc6[nH]5)cc4)cc3)CC2)nc1`, the growth inhibition in test [1] is 90% (active); in test [4], 101% (active). The values for the inhibition in test [2] and in test [3] were 19% and 4%, respectively. The result in test [5], in test [6], in test [7] and in test [8] was inactive.
Consider `CCN(CCCN1CCCCC1)c1cc(C)nc(Nc2ccc(C(C)C)cc2)n1`, for which the results for the growth inhibition in test [1] and in test [4] were 51% (active) and 100% (active), respectively. Further, the inhibition is 34% in test [2] and 2% in test [3]. For the same compound, the result in test [5], in test [6], in test [7] and in test [8] was inactive.
Turning to `CCCCCCN1CCC(NCc2cccc(C(F)(F)F)c2)CC1`, the growth inhibition in test [1] is 82% (active); in test [4], 103% (active). The inhibition was 18% in test [2] and -6% in test [3]. Also, the result in test [5], in test [6], in test [7] and in test [8] was inactive.
For `Cc1[nH]c(C)c(-c2ccc(CCc3ccc(F)cc3F)cc2)c(=O)c1Br`, the growth inhibition in test [1] was 98% (active); in test [4], 97% (active). In addition, the inhibition in test [2] was -5%; in test [3], -3%. The outcome in test [5], in test [6], in test [7] and in test [8] was inactive.
Take `COc1ccc2nccc([C@@H](O)CN3CCC(NC(=O)/C(=C/c4ccccc4)c4ccc(-c5ccccc5)cc4)CC3)c2c1`: the results for the growth inhibition in test [1] and in test [4] were 38% and 94% (active), respectively. Further, the inhibition in test [2] was 4%; in test [3], 0%. Further, the result in test [5], in test [6], in test [7] and in test [8] was inactive.
As for `CCc1nc(N)nc(N)c1-c1ccc(F)c(F)c1`, the growth inhibition is -1% in test [1] and 98% (active) in test [4]. Besides, the figures for the inhibition in test [2] and in test [3] were 58% (active) and -3%, respectively. The outcome in test [5], in test [6], in test [7] and in test [8] was inactive.
`CC(C)c1ccc2oc(-c3ccc(NC(=O)c4ccc([N+](=O)[O-])o4)cc3)nc2c1`: the growth inhibition in test [1] was 95% (active); in test [4], 100% (active). The inhibition was 99% (active) in test [2] and 6% in test [3]. The outcome in test [5], in test [6], in test [7] and in test [8] was inactive.
`CCOc1c(Cl)cc(Cl)cc1CNCCCNc1nc2ccccc2[nH]1`: the growth inhibition in test [1] was 1%; in test [4] it was 94% (active). In addition, the inhibition in test [2] is 18%; in test [3], -7%. Further, the result in test [5], in test [6], in test [7] and in test [8] was inactive.
`O=C(NCCCCN1CCN(CC=Cc2ccccc2)CC1)c1ccc(NC(=O)c2cc(Cl)cc(Cl)c2)cc1`: the values for the growth inhibition in test [1] and in test [4] were 63% (active) and 100% (active), respectively. The inhibition in test [2] was 26%; in test [3] it was 4%. Besides, the result in test [5], in test [6], in test [7] and in test [8] was inactive.
For the compound `NC(N)=NN=Cc1ccc2c(ccc3ccccc32)c1`, the growth inhibition in test [1] was 68% (active); in test [4] it was 100% (active). Besides, the figures for the inhibition in test [2] and in test [3] were 9% and 6%, respectively. Also, the outcome in test [5], in test [6], in test [7] and in test [8] was inactive.
As for `Cc1cc(F)ccc1Nc1nc(N(C)c2ccccc2)c2cccc(OCCO)c2n1`, the growth inhibition in test [1] was 94% (active); in test [4] it was 95% (active). The inhibition in test [2] was 34%; in test [3], 0%. The result in test [5], in test [6], in test [7] and in test [8] was inactive.
On to `O=C(/C=C/c1ccc(Cl)c(Cl)c1)NCCCCCN1CCC(NC(=O)Nc2cccc(Cl)c2Cl)CC1`, for which the growth inhibition was 35% in test [1] and 104% (active) in test [4]. Moreover, the figures for the inhibition in test [2] and in test [3] were 99% (active) and -5%, respectively. Further, the result in test [5], in test [6], in test [7] and in test [8] was inactive.
As to `CC(C)(C)c1ccc(NC(=O)Nc2ccc(Cn3ncc(N4CCCNCC4)c(Cl)c3=O)cc2)cc1`, the growth inhibition is 33% in test [1] and 95% (active) in test [4]. Moreover, the inhibition in test [2] is -4%; in test [3] it was -7%. For the same compound, the result in test [5], in test [6], in test [7] and in test [8] was inactive.
